# According to PubChem BioAssay (NCI):
# Compounds without any hit were thinned out: in the full panel of roughly 83,000, 20% have a hit.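 The endpoint reported here, percent growth, reads 100 for growth as untreated, 0 for no net growth and -100 for all cells dead.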 Values without a mark were called inactive. Active and inactive are the calls of the source. How the source made its calls: active means growth percent below 10; inactive means the rest.
# Tests used:
# Assay in all cases: NCI-60 one-dose screen, 48 h (100 = growth as untreated, 0 = no growth, -100 = all killed)
# Details in all cases: 10 µM unless noted
# OVCAR-8 ovarian = test system: OVCAR-8 ovarian
# OVCAR-5 ovarian = test system: OVCAR-5 ovarian
# OVCAR-4 ovarian = test system: OVCAR-4 ovarian
# SK-OV-3 ovarian = test system: SK-OV-3 ovarian
# IGROV1 ovarian = test system: IGROV1 ovarian
# OVCAR-3 ovarian = test system: OVCAR-3 ovarian
# HS 578T breast = test system: HS 578T breast
# NCI/ADR-RES ovarian = test system: NCI/ADR-RES ovarian
# T-47D breast = test system: T-47D breast
# BT-549 breast = test system: BT-549 breast
# MDA-MB-435 melanoma = test system: MDA-MB-435 melanoma
# SW-620 colon = test system: SW-620 colon
# HCT-116 colon = test system: HCT-116 colon
# HCC-2998 colon = test system: HCC-2998 colon
# KM12 colon = test system: KM12 colon
# MCF7 breast = test system: MCF7 breast
# RPMI-8226 leukemia = test system: RPMI-8226 leukemia
SMILES,growth (OVCAR-8 ovarian),growth (OVCAR-5 ovarian),growth (OVCAR-4 ovarian),growth (SK-OV-3 ovarian),growth (IGROV1 ovarian),growth (OVCAR-3 ovarian),growth (HS 578T breast),growth (NCI/ADR-RES ovarian),growth (T-47D breast),growth (BT-549 breast),growth (MDA-MB-435 melanoma),growth (SW-620 colon),growth (HCT-116 colon),growth (HCC-2998 colon),growth (KM12 colon),growth (MCF7 breast),growth (RPMI-8226 leukemia)
Fc1cnc(NC2CC2)nc1-c1cnc2ccc(N3CCOCC3)cn12,9.65% (active),-4.33% (active),-1.69% (active),20.6%,4.44% (active),4.44% (active),-7.95% (active),7.33% (active),7.29% (active),-5.41% (active),0.301% (active),5.59% (active),3.97% (active),1.18% (active),-2.57% (active),–,–
C[n+]1cc2c3c(ccc2c2ccc4cc5c(cc4c21)OCO5)OCO3,-79.5% (active),-65.5% (active),–,-99.5% (active),-83.2% (active),-93.5% (active),-2.95% (active),-36.4% (active),-78.2% (active),–,-85.8% (active),-67.3% (active),-89.2% (active),-82.1% (active),-78.5% (active),-72.5% (active),–
Cc1ccc(-n2nc3c(c(C#N)c2=O)CC(c2ccccc2Cl)C([N+](=O)[O-])=C3O)cc1 (configuration not stated),102%,108%,90.4%,–,90%,103%,–,98.2%,73.4%,103%,102%,109%,63.8%,113%,106%,94%,83.2%
O=c1c2cc(F)ccc2sc2c(NCCCN3CCCC3)nc3ccccc3c12,55.6%,70.3%,48.7%,88.9%,15.1%,29.3%,43.8%,67.5%,64.6%,70.6%,20.6%,20.4%,24.2%,22.1%,27.7%,-24.8% (active),–
COc1nc(N(C)O)nc(N(C)O)n1,27.1%,53.6%,33.3%,32%,54.7%,9.27% (active),87.9%,14.9%,30.3%,12.4%,49.8%,34.6%,7.23% (active),9.13% (active),24.5%,15%,–
Cc1ccc(NS(=O)(=O)c2ccc3c(c2)C2OCCC2C(c2ccc(C(=O)C(C)C)cc2)N3)cc1C (configuration not stated),58.1%,60.6%,34.6%,59.3%,56.9%,59.6%,81.7%,41.9%,24.3%,54.3%,36.3%,51.4%,30.4%,62.2%,36.5%,17.6%,–
COc1cc(/C=N/Nc2ncc(-c3cc4cc5c(cc4o3)OCO5)s2)cc(OC)c1OC,30%,98.2%,68.7%,–,66.7%,67.2%,89.6%,26.3%,45.9%,15.2%,–,55.4%,–,82.1%,23.5%,53.4%,6.26% (active)
O=C(CSc1nnc(-c2ccc(NC(=O)c3cccnc3)cc2)o1)Nc1cccc(Br)c1,88.7%,99.3%,93.8%,110%,80.5%,107%,90.6%,93.8%,56.5%,–,94.3%,96.8%,58.7%,106%,105%,90.3%,–
N#Cc1c2c(nn(-c3ccccc3)c1=O)C(O)=C([N+](=O)[O-])C(c1ccccc1)C2 (configuration not stated),81.6%,110%,73.8%,–,50.6%,–,91%,93.5%,35.1%,–,83.1%,80.6%,58.6%,101%,35.7%,24.4%,-6.06% (active)
COc1cc(C(=O)/C=C/c2c(C(F)(F)F)nc3sccn23)cc(OC)c1OC,12.2%,15.1%,17.8%,2.13% (active),23%,-30.6% (active),37.4%,-3.02% (active),-22.7% (active),-14.2% (active),12.6%,-21.2% (active),-85.3% (active),-0.607% (active),-75.6% (active),6.82% (active),–
COc1ccc(OC)c2c1[nH]c(=O)c1c3ncccc3cn21,16.8%,–,–,38.9%,28%,46.8%,69.2%,13.8%,39%,86.6%,28.6%,15.2%,21.7%,36.1%,32.5%,8.95% (active),30.1%
NC(N)=Nc1nc2ccccc2n2c1nc1ccccc12,25.5%,54.3%,36%,32.9%,20.3%,43.3%,–,63.1%,40.7%,–,33.3%,24.9%,18.2%,46.3%,33.6%,8.98% (active),–
O=C(/C=C/c1ccc(Cl)nc1)c1ccc(Cl)cc1Cl,95.6%,91.4%,87.3%,106%,96.9%,78.5%,110%,102%,91.6%,110%,89.9%,-33.2% (active),36.7%,114%,76.5%,17.1%,–
COc1ccc(-c2nc(SCCC(C)C)nc(N/N=C\c3ccccc3O)c2C#N)cc1,75.4%,99.7%,4.04% (active),87.6%,86.7%,78.8%,63.2%,84.2%,83.9%,100%,–,72.1%,71%,104%,91.4%,79%,–
O=C(/C=C/c1cccc(O)c1)c1cccc(-n2cc(-c3ccc4ccccc4c3)[nH]c2=O)c1,13.5%,-42.6% (active),-76.2% (active),19.6%,85.7%,-73.2% (active),-11% (active),-39.3% (active),-22.5% (active),-29.8% (active),-15.6% (active),-55.1% (active),-100% (active),44.3%,-72% (active),-32.2% (active),–
COC1=CC(=O)C[C@@H](C)[C@]12Oc1c(Cl)c(OC)cc(OC)c1C2=O,96.9%,90.7%,–,99.2%,89.2%,99.8%,91.5%,75.5%,105%,78.3%,1.96% (active),81.5%,–,75.5%,65.5%,85.2%,–
c1ccc(Nc2nc(-c3ccccn3)cs2)nc1,14.4%,53%,–,29.5%,9.37% (active),39.7%,42.9%,-0.82% (active),26.4%,43.9%,30.9%,30.2%,10.3%,38.3%,29%,14.7%,14.6%
